The record followed here is PubChem BioAssay (NCATS).

Each structure is given as a SMILES string. Values joined by “and” are separate entries in the source; they are usually repeats but may differ in a detail not shown here. Equal entries are not always repeated. Results filed as inconclusive are left out. Some structures have more than one record in an assay (separate samples or runs), and their calls can disagree. A number with no mark means an inactive call. Active and inactive are the calls of the source. The call rests on the fitted dose curve; in most records, active means well fitted curve in the direction sought with a large enough effect; inconclusive means small, poorly fitted or top-dose-only effect, or another doubt; inactive means no such curve, though single readings can be large; an effect the other way counts as inactive or inconclusive.

Assay [1] deals with HeLa. The experiment in a line: Primary qHTS to identify gynecologic anti-cancer compounds using libraries of approved drugs and bioactive compounds (AID 1345084). Further: nearly all actives have a fitted effect of over 55% in size. The settings on record: Gynecologic cancer cell panel viability, ATPlite luminescence, 48 h; series mostly up to 57.5 µM. The essentials:
(§1)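 In this quantitative HTS, cell killing is estimated from loss of ATP-dependent luciferase light. Cells see five compound concentrations over a 48 h exposure.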

For assay [2], the system named is Hek293T. Described as above. Particulars: Gynecologic cancer cell panel viability, ATPlite luminescence, 48 h, control line for the selectivity index; series mostly up to 57.5 µM. The essentials: as §1
In general terms: Cellular ATP, detected with luciferase, serves as a proxy for viable cell number.

Assay [3] relates to JEG-3. The description is as above. Particulars: Gynecologic cancer cell panel viability, ATPlite luminescence, 48 h; series mostly up to 57.5 µM. The essentials: as §1
Assay [4] deals with OV90. Described as above. The settings on record: Gynecologic cancer cell panel viability, ATPlite luminescence, 48 h; series mostly up to 57.5 µM. Summed up:
as §1

Assay [5] deals with PA-1. The description is as above. Particulars: Gynecologic cancer cell panel viability, ATPlite luminescence, 48 h; series mostly up to 57.5 µM. The essentials:
as §1

Assay [6] concerns SKOV3. Described as above. Particulars: Gynecologic cancer cell panel viability, ATPlite luminescence, 48 h; series mostly up to 57.5 µM. The essentials: as §1
Assay [7] has as its system Tov-21-G. Described as above. Particulars: Gynecologic cancer cell panel viability, ATPlite luminescence, 48 h; series mostly up to 57.5 µM. Summed up:
as §1

In assay [8] the test system is Tov112D. Described as above. The settings on record: Gynecologic cancer cell panel viability, ATPlite luminescence, 48 h; series mostly up to 57.5 µM. Summed up:
as §1

Assay [9] can be described thus: Drug repurposing screens with cells derived from glioblastoma tumor samples (AID 1345199). Further: nearly all actives have a fitted effect of over 40% in size. The settings on record: GBM patient neurospheres viability, ATP luminescence, 48 h. Summed up:
(§2)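 Four patient lines of CD133+ GBM neurospheres were screened at several concentrations; hits were retested in those lines plus three slower-growing GBM lines, using 48-hour treatment and ATP-based viability.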

For assay [10], the system named is astro. The description is as above. Particulars: viability, ATP luminescence, 48 h; series mostly up to 45.9 µM. Summed up: as §2
The mark [11] stands for this setting: at 45.9 µM (top of the series), tumour line B.
Where [12] appears, read: at 45.9 µM (top of the series), tumour line D.
The mark [13] stands for this setting: at 91.6 µM (top of the series), tumour line B.
Where [14] appears, read: at 91.6 µM (top of the series), tumour line D.
[15] abbreviates: at 46 µM (top of the series), tumour line A.
On the % scale 0 is the no-effect control and ±100 the full control effect; potency means the concentration at half of the fitted maximal effect.

As for `CC(C)(C)NCC(O)c1cc(Cl)c(N)c(C(F)(F)F)c1` (stereo not given), the Potency result in assay [1], in assay [4], in [5], in assay [7], in assay [8] and in assay [10] was “inactive” throughout. The result in [2], in assay [3] and in assay [6] was inactive. Besides, the values for the activity, negative = cell killing in assay [9] (setting [11]) and in assay [9] (setting [12]) were -7.42% and -9.1%, respectively.

With `C[C@@H]1CC2=CC(=O)CC[C@@H]2[C@H]2CC[C@@]3(C)[C@@H](CC[C@]3(C)O)[C@@H]21`, the Potency result in assay [1], in assay [5], in [7] and in [8] was “inactive” each time. Moreover, the result in assay [2], in assay [3] and in assay [6] was inactive.

For `CCCCC/C=C\C/C=C\C/C=C\C/C=C\CCCC(=O)NCC(=O)O`, the Potency entry in [1], in assay [4], in assay [5], in assay [7] and in assay [8] was “inactive” each time. For the same compound, the outcome in assay [2] and in assay [3] was inactive. The activity, negative = cell killing in [9] (at 4.17 µM (top of the series), tumour line A) was -24.5%; in assay [9] (at 4.17 µM (top of the series), tumour line B) it was -4.38%; in assay [9] (at 4.17 µM (top of the series), tumour line D), -5.18%; in assay [10], 0.313% [at 4.17 µM].

As to `CCN[C@H](C)Cc1cccc(C(F)(F)F)c1`, the Potency entry in assay [1], in assay [4], in assay [5], in [7], in assay [8] and in [10] was “inactive” throughout. Moreover, the outcome in assay [2], in [3] and in assay [6] was inactive. The activity, negative = cell killing in [9] (setting [13]) is -5.97%; in [9] (setting [14]), -5.78%.

For the compound `CC(C)c1c(CN(C)C(C)Cc2ccccc2)n(C)n(-c2ccccc2)c1=O` (stereo not given), the Potency result in assay [1], in assay [5], in assay [7], in assay [8] and in assay [10] was “inactive” each time. Besides, the call in assay [2], in [3] and in assay [6] was inactive. Besides, the activity, negative = cell killing is -20.9% in assay [9] (at 21.2 µM (top of the series), tumour line B) and -18.5% in [9] (at 21.2 µM (top of the series), tumour line D). Moreover, in assay [9] (tumour line A), the Potency was 11.2 µM (active).

As to `NNc1ccccc1`, the Potency result in assay [1], in assay [4], in assay [5], in assay [7] and in assay [8] was “inactive” in each case. The call in assay [2] and in assay [3] was inactive. Further, the activity, negative = cell killing was -3.46% in assay [9] (setting [11]); -1.72% in assay [9] (setting [12]); -20.5% in assay [9] (setting [15]); 11.9% in assay [9] (at 46.1 µM (top of the series), tumour line C).

`Clc1ccc(C(c2ccc(Cl)cc2)C(Cl)(Cl)Cl)cc1`: the Potency entry in assay [1], in assay [4], in [5], in assay [7], in assay [8] and in [10] was “inactive” throughout. Besides, the result in assay [2], in [3] and in assay [6] was inactive. Further, the Potency in [9] (tumour line A) was 11.2 µM (active).

Turning to `CCOP(=S)(OCC)Oc1ccc2c(C)c(Cl)c(=O)oc2c1`, the Potency entry in assay [1], in [4], in assay [5], in [7], in assay [8] and in assay [10] was “inactive” throughout. Further, the outcome in assay [2], in [3] and in [6] was inactive. For the same compound, the activity, negative = cell killing is -3.04% in assay [9] (setting [11]) and 6.08% in assay [9] (setting [12]).

As for `COP(=S)(OC)Oc1ccc(SC)c(C)c1`, the Potency entry in assay [1], in [4], in [7], in assay [8] and in assay [10] was “inactive” in each case. Moreover, the call in assay [2], in assay [3] and in assay [6] was inactive. Also, the activity, negative = cell killing in [9] (setting [11]) was -12.6%; in assay [9] (setting [12]) it was -10.9%; in [9] (setting [15]), -25.3%.

Regarding `COP(=S)(OC)SCN1C(=O)c2ccccc2C1=O`, the Potency entry in assay [1], in assay [4], in assay [5], in assay [7], in assay [8] and in assay [10] was “inactive” in each case. For the same compound, the outcome in assay [2], in [3] and in [6] was inactive. The activity, negative = cell killing is -19.8% in assay [9] (setting [11]) and -8.89% in [9] (setting [12]).

As to `C=CCC1([C@H](C)CCC)C(=O)NC(=O)NC1=O`, the Potency entry in [1], in [4], in assay [5], in assay [7], in assay [8] and in assay [10] was “inactive” throughout. In addition, the outcome in assay [2], in [3] and in assay [6] was inactive. Besides, the activity, negative = cell killing was -8.55% in assay [9] (setting [13]) and -0.262% in assay [9] (setting [14]).

As to `COc1ccc2c(c1OC)C(=O)O[C@H]2[C@@H]1c2cc3c(cc2CCN1C)OCO3`, the Potency result in [1], in assay [4], in assay [5], in assay [7] and in assay [8] was “inactive” in each case. Moreover, the call in assay [2] and in assay [3] was inactive. Also, the activity, negative = cell killing is 0.565% in assay [9] (setting [11]) and -4.13% in assay [9] (setting [12]).

For `CCCCCCCCCC(=O)O[C@H]1CC[C@H]2[C@@H]3CCC4=CC(=O)CC[C@@H]4[C@H]3CC[C@]12C`, the Potency entry in [1], in [4], in assay [5], in assay [7], in [8] and in [10] was “inactive” each time. The outcome in assay [2], in assay [3] and in assay [6] was inactive. The activity, negative = cell killing in [9] (setting [11]) is -3.32%; in [9] (setting [12]), -5.94%.

As to `C[C@]12CCC(=O)C=C1CC[C@@H]1[C@@H]2CC[C@@]2(C)[C@H]1CC[C@]2(C)O`, the Potency in [1] was 22.4 µM (active); in assay [9] (tumour line A) it was 12.6 µM (active) and 20 µM (active). The result in assay [2] and in assay [3] was inactive. The Potency entry in [4], in assay [5], in assay [7] and in assay [8] was “inactive” each time. The activity, negative = cell killing was -4.4% and -14.4% in [9] (setting [11]); -24.9% and -19.8% in assay [9] (setting [12]).

For the compound `O=P1(N(CCCl)CCCl)NCCCO1` (stereo not given), the Potency entry in [1], in [4], in assay [5], in [7] and in [8] was “inactive” in each case. The outcome in assay [2] and in assay [3] was inactive. The activity, negative = cell killing is -0.921% in assay [9] (setting [11]) and 1.42% in assay [9] (setting [12]).

On to `CC(C)(C)c1ccc(O)cc1`, for which the Potency entry in assay [1], in assay [4], in assay [5], in assay [7] and in [8] was “inactive” throughout. Further, the call in assay [2] and in assay [3] was inactive. Moreover, the activity, negative = cell killing in assay [9] (setting [11]) is -7.29%; in [9] (setting [12]), 7.61%; in assay [9] (setting [15]), -21%.

For the compound `C[C@H]1[C@@H]2Cc3ccc(O)cc3[C@@]1(C)CCN2C`, the Potency entry in [1], in [5], in assay [7] and in [8] was “inactive” in each case. In addition, the compound was classed as inactive in assay [2], in assay [3] and in assay [6]. The activity, negative = cell killing in assay [9] (at 231 µM (top of the series), tumour line B) was -0.237%; in [9] (at 231 µM (top of the series), tumour line D), -19.7%. Further, the Potency in assay [9] (tumour line A) is 112 µM (active).
